Earlier results as cited in PubChem BioAssay AID977611.
About 3,900 (100%) of roughly 3,900 compounds were called active. The limit is not given here; nearly all actives have Kd up to about 4200 µM. So high a share suggests a set chosen from earlier hits. The list shows a part of the results. Bridge positions count the residues as written; N and C are the ends. Square brackets hold non-standard residues; d marks the D form. Peptide text beside a SMILES is read from it. Orn(CH(NH2)2) = NC(N)NCCC[C@H](N)C(=O)O

Assay: PubChem AID 977611
Conditions: PDB protein-ligand complexes, literature Kd

**Q.** Which Kd (protein: NUCLEOCAPSID PROTEIN P7, PDB entry 2m3z) does the source give for `O=C1N=C(N=Nc2c(O)[nH]c3ccc(S(O)(O)O)cc23)S/C1=C\c1ccco1` here?
**A.** 0.27 µM (active)

**Q.** Which Kd (protein: Soluble cytochrome b562, Delta-type opioid receptor chimeric protein, PDB entry 4n6h) does the source give for `Oc1ccc2c3c1O[C@H]1c4[nH]c5ccccc5c4C[C@@]4(O)[C@@H](C2)N(CC2CC2)CC[C@]314` here?
**A.** 0.00052 µM (active)

**Q.** Which Kd (protein: Capsid protein p24, PDB entry 4u0c) does the source give for H-SPSGVFTFG-OH here?
**A.** 49 µM (active)

**Q.** What about the Kd (protein: Gag polyprotein, PDB entry 4u0d) of the same molecule?
**A.** 49 µM (active)

**Q.** With H-SSKPDIVG-OH as the molecule, how does the Kd (protein: NprR, PDB entry 4gpk) read?
**A.** 0.03 µM (active)

**Q.** Which Kd (protein: MOB kinase activator 1A, PDB entry 4jiz) does the source give for `CC(C)[C@H](NC(=O)[C@H](CO[P+](O)(O)O)NC(=O)[C@H](Cc1cnc[nH]1)NC(=O)[C@@H](N)Cc1ccc(O)cc1)C(=O)N[C@H](C(=O)N[C@@H](CCCNC(N)N)C(=O)N[C@@H](Cc1ccc(O)cc1)C(=O)N[C@@H](C)C(=O)O)C(C)C` here?
**A.** 2.4 µM (active)

**Q.** With H-KHWVYY-OH as the molecule, how does the Kd (PDB entry 1abt) read?
**A.** 1.4 µM (active)

**Q.** With `OC[C@H]1O[C@@H](S[C@@H]2O[C@H](CO)[C@H](O)[C@H](O)[C@@H]2O)[C@@H](O)[C@@H](O)[C@H]1O` as the molecule, how does the Kd (protein: Galectin-3, PDB entry 4jck) read?
**A.** 4300 µM (active)

**Q.** With `OC[C@H]1O[C@@H](S[C@@H]2O[C@H](CO)[C@H](O)[C@H](O)[C@H]2O)[C@H](O)[C@@H](O)[C@H]1O` as the molecule, how does the Kd (protein: Galectin-3, PDB entry 4jc1) read?
**A.** 50 µM (active)

**Q.** Which Kd (protein: Aplysia californica acetylcholine-binding protein (AChBP), PDB entry 4AFO) does the source give for `O=c1cccc2n1C[C@@H]1CNC[C@H]2C1` here?
**A.** 1.64 µM (active)

**Q.** And the Kd (protein: Aplysia californica acetylcholine-binding protein (AChBP), PDB entry 4bqt)?
**A.** 1.64 µM (active)

**Q.** For `Cc1ccc(N2C(=O)C(=O)/C(=C(/O)c3ccccc3)[C@@H]2c2cc(Br)cs2)cc1C(=O)O`, which Kd (protein: Polymerase cofactor Ebola virus VP35, PDB entry 4ibd) is on record?
**A.** 215 µM (active)

**Q.** Which Kd (protein: Polymerase cofactor Ebola virus VP35, PDB entry 4ibe) does the source give for `O=C1C(=O)N(c2ccc(Cl)c(C(=O)O)c2)[C@@H](c2cc(Br)cs2)/C1=C(\O)c1ccccc1` here?
**A.** 70.6 µM (active)

**Q.** With `O=C(O)[C@H]1C2CCC(CC2)[C@@H]1Nc1nc(-c2c[nH]c3ncc(F)cc23)ncc1F` as the molecule, how does the Kd (protein: Influenza polymerase basic protein 2 (PB2), PDB entry 4p1u) read?
**A.** 0.003 µM (active)

**Q.** Which Kd (protein: Polymerase cofactor Ebola virus VP35, PDB entry 4ibg) does the source give for `Cc1cccc(/C(O)=C2\C(=O)C(=O)N(c3ccc(CC(=O)O)cc3)[C@H]2c2cc(Cl)c3c(c2)OCO3)c1` here?
**A.** 108 µM (active)

**Q.** With `O=C1C(=O)N(c2cccc(C(=O)O)c2)[C@@H](c2cc(Cl)c3c(c2)OCO3)/C1=C(\O)c1cccc(C(F)(F)F)c1` as the molecule, how does the Kd (protein: Polymerase cofactor Ebola virus VP35, PDB entry 4ibi) read?
**A.** 73 µM (active)

**Q.** Which Kd (protein: Polymerase cofactor Ebola virus VP35, PDB entry 4ibk) does the source give for `O=C(O)c1cccc(N2C(=O)C(O)=C(C(=O)c3ccc(Cl)s3)[C@@H]2c2cc(Cl)c3c(c2)OCO3)c1` here?
**A.** 50.4 µM (active)

**Q.** Which Kd (protein: Polymerase cofactor Ebola virus VP35, PDB entry 4ibc) does the source give for `O=C(O)Cc1ccc(N2C(=O)C(=O)/C(=C(/O)c3ccccc3Cl)[C@@H]2c2ccccc2Cl)cc1` here?
**A.** 1050 µM (active)

**Q.** For `O=C1C(=O)N(c2cccc(C(=O)O)c2)[C@@H](c2cccc(C(F)(F)F)c2)/C1=C(\O)c1cccc(C(F)(F)F)c1`, which Kd (protein: Polymerase cofactor Ebola virus VP35, PDB entry 4ibj) is on record?
**A.** 47 µM (active)

**Q.** Which Kd (protein: Putative regulatory protein, PDB entry 3vvy) does the source give for `CCN1c2cc(N)ccc2-c2ccc(N)cc2[C@H]1c1ccccc1` here?
**A.** 14.6 µM (active)

**Q.** Which Kd (protein: Ralstonia solanacearum fucose-binding lectin protein, PDB entry 4csd) does the source give for `CO[C@@H]1O[C@@H](C)[C@@H](O)[C@@H](O)[C@@H]1O` here?
**A.** 1.23 µM (active)

**Q.** Which results are given for `Nc1c(O)n(Cc2ccccc2)c(=O)[nH]c1=O`?
**A.** Kd (protein: Glucose-1-phosphate thymidylyltransferase (RmlA), PDB entry 3zll): 0.395 µM (active); Kd (protein: Glucose-1-phosphate thymidylyltransferase (RmlA), PDB entry 4AS6): 0.395 µM (active)

**Q.** For `C[C@@H](O)[C@H](NC(=O)[C@@H]1CCCN1C(=O)[C@H](CO[P+](O)(O)O)NC(=O)[C@@H](N)Cc1ccc(O)cc1)C(=O)N[C@@H](CO)C(=O)N1CCC[C@H]1C(=O)O`, which Kd (protein: CTD INTERACTING DOMAIN of RNA processing factor SCAF8, PDB entry 3d9n) is on record?
**A.** 90 µM (active)

**Q.** For `C[C@@H](O)[C@H](NC(=O)[C@@H]1CCCN1C(=O)[C@H](CO)NC(=O)[C@@H](N)Cc1ccc(O)cc1)C(=O)N[C@@H](CO[P+](O)(O)O)C(=O)N1CCC[C@H]1C(=O)N[C@@H](CO)C(=O)O`, which Kd (protein: CTD INTERACTING DOMAIN of RNA processing factor SCAF8, PDB entry 3d9m) is on record?
**A.** 330 µM (active)

**Q.** For `C[C@H](Nc1nc(-c2c[nH]c3ncc(Cl)cc23)ncc1F)C(=O)N(C)C`, which Kd (protein: Influenza polymerase basic protein 2 (PB2), PDB entry 4ncm) is on record?
**A.** 0.1 µM (active)

**Q.** With `CC(C)[C@H](NC(=O)[C@H](Cc1c[nH]c2ccccc12)NC(=O)[C@H](Cc1c[nH]cn1)NC(=O)[C@H](CCCCN)NC(=O)[C@H](Cc1c[nH]c2ccccc12)NC(=O)CNC(=O)[C@H](CCCNC(N)N)NC(=O)[C@@H](N)Cc1ccc(O)cc1)C(=O)N[C@@H](Cc1ccc(O)cc1)C(=O)N[C@@H](Cc1ccc(O)cc1)C(=O)N[C@H](C(=O)N[C@H]1CSSC[C@@H](C(=O)N2CCC[C@H]2C(=O)N[C@@H](CC(=O)O)C(=O)N[C@H](C(=O)N2CCC[C@H]2C(=O)N[C@@H](Cc2ccc(O)cc2)C(=O)O)[C@H](C)O)NC1=O)[C@@H](C)O` as the molecule, how does the Kd (PDB entry 1idg) read?
**A.** 0.065 µM (active)

**Q.** Which Kd (protein: Cbtx, PDB entry 1lxh) does the source give for `CC(C)[C@H](NC(=O)[C@H](Cc1c[nH]c2ccccc12)NC(=O)[C@H](Cc1c[nH]cn1)NC(=O)[C@H](CCCCN)NC(=O)[C@H](Cc1c[nH]c2ccccc12)NC(=O)CNC(=O)[C@H](CCCNC(N)N)NC(=O)[C@@H](N)Cc1ccc(O)cc1)C(=O)N[C@@H](Cc1ccc(O)cc1)C(=O)N[C@@H](Cc1ccc(O)cc1)C(=O)N[C@H](C(=O)N[C@H]1CSSC[C@@H](C(=O)N2CCC[C@H]2C(=O)N[C@@H](CC(=O)O)C(=O)N[C@H](C(=O)N2CCC[C@H]2C(=O)N[C@@H](Cc2ccc(O)cc2)C(=O)O)[C@@H](C)O)NC1=O)[C@@H](C)O` (H-Y[Orn(CH(NH2)2)]GWKHWVYYTCCPDTPY-OH; disulfide 12-13) here?
**A.** 0.065 µM (active)

**Q.** For `Nc1nc2[nH]nc(CCC(=O)O)c(=O)c2c(=O)[nH]1`, which Kd (protein: Dihydropteroate Synthase, PDB entry 4db7) is on record?
**A.** 0.273 µM (active)
